Measured values published in PubChem BioAssay (NCI).
Compounds without any hit were thinned out: in the full panel of roughly 83,000, 20% have a hit.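 Negative percent growth values reflect cell death: -40 means 40% of the cells present at the start died, and -100 means all died.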 A number with no mark means an inactive call. Activity calls are given as the source filed them. Rule for the calls: active = growth percent below 10; inactive = the rest.

What was measured:
Test in all cases: NCI-60 one-dose screen, 48 h (100 = growth as untreated, 0 = no growth, -100 = all killed)
T-47D breast = details: 10 µM
BT-549 breast = details: 10 µM unless noted
MDA-MB-435 melanoma = details: 10 µM unless noted
SW-620 colon = details: 10 µM unless noted
MCF7 breast = details: 10 µM unless noted
HCT-116 colon = details: 10 µM unless noted
HCC-2998 colon = details: 10 µM unless noted
KM12 colon = details: 10 µM unless noted

| SMILES | growth (T-47D breast) | growth (BT-549 breast) | growth (MDA-MB-435 melanoma) | growth (SW-620 colon) | growth (MCF7 breast) | growth (HCT-116 colon) | growth (HCC-2998 colon) | growth (KM12 colon) |
| --- | --- | --- | --- | --- | --- | --- | --- | --- |
| COc1ccc2nc(-n3nc(C)cc3C)c(-n3nc(C)cc3C)nc2c1 | 105% | 104% | 102% | 107% | 109% | 96% | 89.8% | – |
| Cc1ccc(C(=O)O[C@H](C(=O)O)[C@H](OC(=O)c2ccc(C)cc2)C(=O)O)cc1 | 93.6% | – | – | – | – | – | – | – |
| O=C(C[Si](CC(=O)c1cccc(C(F)(F)F)c1)CC(=O)c1cccc(C(F)(F)F)c1)c1cccc(C(F)(F)F)c1 | 98.7% | 87.2% | 26% | 35% | 86.3% | 23.5% | 83.6% | – |
| COc1cc(-c2ccc3cc(OC)c(OC)c(OC)c3c2)cc(OC)c1OC | 50.7% | 72.2% | -16.7% (active) | 47.3% | 49.4% | 54.1% | – | – |
| COc1ncnc2c1ncn2C/C(Br)=C(\Br)CCl | 1.25% (active) | 70.2% | 3.99% (active) | -73.6% (active) | 0.237% (active) | -82.3% (active) | 89.8% | – |
| C[C@@H](Oc1cc(-c2cnn(C3CC4(CCNCC4)C3)c2)cnc1N)c1c(F)ccc(Cl)c1Cl | -27.9% (active) | 58.6% | -70.4% (active) | -46% (active) | -34.6% (active) | -22.5% (active) | 6.25% (active) | – |
| COC(=O)c1c2c(c(C)[n+]([O-])c1C)C(=O)C=C(NCc1cccc(OC)c1)C2=O | -43.9% (active) | -95% (active) | -94.7% (active) | -41.2% (active) | -65.4% (active) | -60.1% (active) | -64.7% (active) | -21.1% (active) |
| C[C@@H](Oc1cc(-c2cnn(C3CC4(CCCNC4)C3)c2)cnc1N)c1c(Cl)ccc(F)c1Cl (stereo partly specified) | 20.4% | 73.4% | 12.6% | -4.07% (active) | -14.5% (active) | -11.8% (active) | 15.3% | – |
| CN1CCC(OC2c3ccccc3CCc3ccccc32)CC1 | 94.9% | 90.7% | 95.5% | 95.1% | 90.5% | 98.4% | – | – |
| CS(=O)(=O)Nc1cccc(C(=O)NCc2ccc(N3CCOCC3)cc2)c1 | 95.4% | 95.6% | 105% | 108% | 99% | 101% | 106% | 97.1% |
| O=C1C(Cl)=C(NCCCN2CCOCC2)C(=O)c2ccccc21 | 102% | 97.2% | 63.9% | 79.2% | 74.6% | 97.5% | 91.3% | – |
| Cc1nc2cc(Nc3nc(N4CCOCC4)nc(N4CCN(C)CC4)n3)ccc2n1Cc1ccccc1 | 99.6% | 103% | 100% | 104% | 98.8% | 98.2% | 113% | – |
| Nc1nc(N)c(N=Nc2c(Br)cc(S(N)(=O)=O)cc2Br)c(N)n1 | 88.6% | 100% | 48.3% | 98% | 68.6% | 103% | 100% | – |
| Cn1cc(C(=O)NCCC(=N)N)cc1NC(=O)CN=C(N)N | 110% | 99.9% | 111% | 106% | 111% | 92.6% | 88.6% | – |
| NC(=O)c1nc2c([nH]c1=O)CCCC2 | 92.7% | 115% | 113% | 101% | 98.7% | 109% | – | – |
| CCOC(=O)C1=C(C)N2C(=NC3=C(CCCC/C3=C\c3ccccc3)C2c2ccccc2)S1 (stereo unspecified) | 78.7% | 99.1% | 93.7% | 101% | 87.8% | 96.3% | 94.9% | – |
| O=C(NCc1ccco1)C1CCN(S(=O)(=O)c2ccc(Cl)cc2)CC1 | 78% | 84.4% | -9% (active) | 38.5% | 64.7% | 70.4% | 80.3% | 37.6% |
| Cc1nc2cc(Nc3nc(Nc4ccc(F)cc4)nc(-c4cccs4)n3)ccc2n1Cc1ccccc1 | 23.3% | 69.5% | 43.8% | 68.1% | 32.9% | 24.2% | 72.1% | 25.2% |

| SMILES | growth (T-47D breast) | growth (BT-549 breast) | growth (MDA-MB-435 melanoma) | growth (SW-620 colon) | growth (MCF7 breast) | growth (HCT-116 colon) | growth (HCC-2998 colon) | growth (KM12 colon) |
| --- | --- | --- | --- | --- | --- | --- | --- | --- |
| COc1ccc(-n2ncc3c2ccc2cc(S(=O)(=O)c4ccccc4)c(=O)n(C)c23)cc1 | 90.6% | 67.8% | 90.3% | 97.5% | 91% | 78.3% | 102% | 88.8% |
| COc1cccc(C2C3=C(COC3=O)N(CCO)c3cc4c(cc32)OCO4)c1 (stereo unspecified) | 49.1% | 37.2% | -40.1% (active) | 22.4% | 14.6% | 8.72% (active) | 5.59% (active) | 14.3% |
| Cc1nc2cc(Nc3nc(Nc4ccc(F)cc4)nc(-c4ccc(Cl)cc4)n3)ccc2n1Cc1ccccc1 | 30.7% | 101% | 66.2% | 68.1% | 42.4% | 50.3% | 81.6% | – |
| CC(C)(C)CC(C)(C)N(CSc1ccc(Cl)cc1)CSc1ccc(Cl)cc1 | 63.2% | -52.4% (active) | 46.3% | 35.9% | 31.4% | 25.5% | 65.3% | 33.5% |
| O=c1nc(NO)[nH]c(=O)n1Cc1ccc(F)cc1 | 97% | 102% | 103% | 101% | 94.3% | 102% | 114% | – |
| COc1cccc(C2C3=C(COC3=O)N(CCO)c3cc4c(cc32)CCC4)c1 (stereo unspecified) | 77.7% | 1.24% (active) | -32.7% (active) | 18.8% | 9.39% (active) | -9.32% (active) | -20.6% (active) | -42.8% (active) |
| COC(=O)[C@@H]1CCCN1C(=O)[C@@H]1CCCN1C(=O)[C@@H](Cc1c[nH]c2ccccc12)NC(=S)Nc1cc(C(F)(F)F)cc(C(F)(F)F)c1 | 32.8% | 82.4% | 5.44% (active) | 50.3% | 25.9% | 34% | 35.4% | 66.2% |
| Cc1cc(=O)[nH]n1-c1cc(Cl)ccc1N | 105% | 87.1% | 111% | 113% | 101% | 95.6% | – | – |
| COc1ccc(-n2c(SCc3cc(OC)c(OC)c(OC)c3)nc3ccc(C)cc3c2=O)c(OC)c1 | 33.1% | 32.1% | -55% (active) | 21% | 15.5% | 18.1% | 45.5% | – |
| COc1ccc(Nc2nc(NCCNc3ccnc4cc(Cl)ccc34)nc(N3CCOCC3)n2)cc1 | 110% | 83.7% | 11.1% | 27.2% | 56.2% | 41.8% | 0.682% (active) | – |
| O=C1CN2CCC1C/C2=C\c1ccnc2c(Cl)cccc12 (stereo unspecified) | 93.6% | 108% | 101% | 101% | 45.7% | 98.5% | 102% | – |
| CC1SC(c2ccc(Cl)cc2)N(CCc2cccs2)C1=O (stereo unspecified) | 9.51% (active) | -39.3% (active) | -37.4% (active) | 12.4% | 2.74% (active) | -5.82% (active) | -1.78% (active) | -12% (active) |
| Cc1oc2c(c1C(=O)N1CC[C@@H](N)C1)C(=O)c1c(c(O)c3ccccc3c1O)C2=O | 61.8% | 79% | 40.3% | 3.53% (active) | -1.04% (active) | 5.14% (active) | 12.3% | – |
| COC(=O)c1c2c(c(C)[n+]([O-])c1C)C(=O)C=C(NCc1ccc(Cl)cc1)C2=O | -33.8% (active) | -23.8% (active) | -96.1% (active) | -17.3% (active) | -63.2% (active) | -19.9% (active) | -34.6% (active) | – |
| C=CCCCCCCCCC(=O)[O-].C=CCCCCCCCCC(=O)[O-].[Zn+2] | 112% | – | – | – | – | – | – | – |
| COc1ccc(-c2c(-c3cc4c(c(OC)c3OC)OCO4)noc2N)cc1 | 47.5% | 60.1% | -32.1% (active) | 17.9% | 19.7% | 22.2% | 20.6% | – |
| Brc1ccc(SCN(CSc2ccc(Br)cc2)Cc2ccccc2)cc1 | 84.7% | -15.2% (active) | 75.8% | 102% | 66.2% | 57.8% | 113% | – |
| COC(=O)c1cc(-c2ccc(C)cc2)n(C(=O)CSc2nc3sc(C(N)=O)c(C)c3c(=O)n2Cc2ccccc2)n1 | 95.1% | 96.1% | 104% | 105% | 90.2% | 92% | 108% | – |
